Test results as given in the supplement of paper PMC11732987, “Enantioselective OTUD7B fragment discovery through chemoproteomics screening and high-throughput optimisation” (Communications Chemistry, 2025).

Biological target: USP14 (UniProt P54578)
Assay: log2 ratio of Biotin-Ahx-Ub-VS probe labelling (fragment/DMSO); higher = less target engagement (more negative = stronger competition), active = hit call of the paper (q ≤ 0.05, log2 ratio ≤ -1)
Settings: compound concentration: 200 uM; treatment time: 3 h
Procedure: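 Competitive ABPP in HEK293T cell lysate. Lysates were treated with each chloroacetamide fragment at 200 µM for 3 h, then with Biotin-Ahx-Ub-VS (0.5 µM, 1 h), NeutrAvidin-enriched and analysed by diaPASEF LC-MS/MS. Protein LFQ was median-normalised; average log2 ratio is fragment/DMSO from an unpaired t-test (n=3 treated, n=44 DMSO). Hits: q ≤ 0.05, log2 ratio ≤ -1, unique peptides ≥ 2.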

USP14, sequence (P54578 whole entry, the tested form may be a part): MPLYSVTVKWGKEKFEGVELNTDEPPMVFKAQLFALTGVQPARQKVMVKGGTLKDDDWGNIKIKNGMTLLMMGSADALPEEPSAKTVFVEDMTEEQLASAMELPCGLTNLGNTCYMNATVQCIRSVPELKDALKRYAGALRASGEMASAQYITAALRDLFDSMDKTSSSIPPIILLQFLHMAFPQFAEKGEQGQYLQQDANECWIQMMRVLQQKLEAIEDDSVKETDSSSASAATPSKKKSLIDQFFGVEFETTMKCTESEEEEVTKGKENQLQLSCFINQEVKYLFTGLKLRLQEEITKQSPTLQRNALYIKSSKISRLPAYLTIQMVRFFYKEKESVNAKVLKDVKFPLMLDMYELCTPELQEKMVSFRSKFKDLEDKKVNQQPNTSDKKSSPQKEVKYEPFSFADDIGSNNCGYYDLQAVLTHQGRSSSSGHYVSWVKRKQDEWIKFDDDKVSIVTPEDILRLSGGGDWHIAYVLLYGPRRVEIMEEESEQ

log2 ratio of Biotin-Ahx-Ub-VS probe labelling, inactive:
O=C(CCl)N1CCOCC1C1CC1 (configuration not stated) -0.212
Cc1cc(CC(C)NC(=O)CCl)n[nH]1 (configuration not stated) -0.00618
Cc1cc(C(=O)NC2CCN(C(=O)CCl)CC2)no1 -0.31
C[C@H]1CN(C(=O)CCl)CCN1C(=O)c1cnn(C)c1.Cl -0.0358
O=C(CCl)N1CCOC(c2cccc(F)c2)C1 (configuration not stated) -0.3
Cc1ccc(C)c(Oc2ccc(CNC(=O)CCl)cn2)c1.Cl -0.371
CN(CCc1ncc(Br)cn1)C(=O)CCl.Cl -0.0202
